Laboratory results published in PubChem BioAssay (Tox21).
“And” between values parts separate entries of the source, which are not always exact repeats. Identical values can stand only once. Results filed as inconclusive are left out. Entries that show only a call come without a potency. Some compounds were tested as several samples or in several runs, with calls that do not always agree. The source made the active and inactive calls. Unless noted, the call rests on the fitted dose curve; in most records, active means well fitted curve in the direction sought with a large enough effect in the repeat runs; inconclusive means weak or mixed curves; inactive means no such curve, though single readings can be large; an effect the other way counts as inactive or inconclusive.

Experiments:
[1] = Human pregnane X receptor (PXR) small molecule agonists, qHTS cell viability counter screen (AID 1346977); further: nearly all actives have a fitted effect of over 50% in size
Method in brief: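 After a 5hr pre-incubation, PXR-Luc HepG2 cells received compounds plus positive control in DMSO and were kept 24hr at 37C. Cell viability was quantified by fluorescence from CellTiter-Fluor added for the final hour.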

[2] = Caspase-3/7 induction in HepG2 cells by small molecules, qHTS assay (AID 1346978); further: nearly all actives have a fitted effect of over 15% in size
Method in brief: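 Wild-type HepG2 cells (2,000/well) were settled 5 h at 37 C, 5% CO2, then exposed to compounds in DMSO for 17 h. Caspase-3/7 activity was read by luminescence 30 min after adding Caspase-Glo 3/7 reagent at room temperature.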

[3] = Caspase-3/7 induction in CHO-K1 cells by small molecules, qHTS cell viability counter screen (AID 1346979); further: nearly all actives have a fitted effect of over 35% in size; further: potency means the concentration at half of the fitted maximal effect
Method in brief: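 Multiplexed with Caspase-Glo 3/7 in CHO-K1 cells, this counter screen added CellTiter-Fluor after 16hr of compound exposure and recorded fluorescence 1hr later.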

[4] = Caspase-3/7 induction in CHO-K1 cells by small molecules, qHTS assay (AID 1346980); further: nearly all actives have a fitted effect of over 15% in size
Method in brief: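 Wild-type cells were seeded at 1,500 per well and settled 5 hr at 37 C, 5% CO2, then exposed to DMSO-dissolved compounds for 17 hr. Caspase-Glo 3/7 reagent was added, and luminescence was read after 30min at room temperature.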

[5] = Caspase-3/7 induction in HepG2 cells by small molecules, qHTS cell viability counter screen (AID 1346981); further: nearly all actives have a fitted effect of over 30% in size; further: potency means the concentration at half of the fitted maximal effect
Method in brief: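 Fluorescence read-out of live-cell protease activity (CellTiter-Fluor) after 1 hr with reagent. This was measured in the same wells as the caspase-3/7 luminescence, on HepG2 cells exposed to DMSO-dissolved compounds for 16 hr at 37 C.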

[6] = target: Nuclear receptor subfamily 1 group I member 2 (Homo sapiens) (UniProt O75469); assay: Human pregnane X receptor (PXR) small molecule agonists, qHTS assay (AID 1346982); further: nearly all actives have a fitted effect of over 35% in size; further: potency means the concentration at half of the fitted maximal effect
Nuclear receptor subfamily 1 group I member 2 (Homo sapiens), sequence (O75469 whole entry, looked up): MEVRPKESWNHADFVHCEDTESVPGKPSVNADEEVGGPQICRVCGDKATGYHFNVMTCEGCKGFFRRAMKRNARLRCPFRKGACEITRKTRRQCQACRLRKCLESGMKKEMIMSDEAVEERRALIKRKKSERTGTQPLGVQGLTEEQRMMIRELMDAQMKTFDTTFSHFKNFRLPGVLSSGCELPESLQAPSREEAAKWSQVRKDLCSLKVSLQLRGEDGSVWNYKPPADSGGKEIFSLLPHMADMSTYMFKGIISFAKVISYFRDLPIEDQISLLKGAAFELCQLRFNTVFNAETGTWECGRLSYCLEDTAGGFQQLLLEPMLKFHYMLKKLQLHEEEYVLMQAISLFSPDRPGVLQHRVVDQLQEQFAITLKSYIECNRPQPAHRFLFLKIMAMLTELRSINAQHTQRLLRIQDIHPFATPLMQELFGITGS
Method in brief: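 HepG2 PXR-Luc reporter line, 5% charcoal-stripped FBS; 5 hr pre-incubation, compound (DMSO) 24 hr at 37 C/5% CO2; ONE-Glo 30 min RT; luminescence read-out.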

[7] = target: Acetylcholinesterase (Homo sapiens) (UniProt P22303); assay: Acetylcholinesterase (AChE) small molecule antagonists: colormetric cell-based qHTS assay (AID 1347395; calls by dose curve; further: nearly all actives have a fitted effect of over 30% in size)
Method in brief: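 In this cell-based qHTS, attached SH-SY5Y cells were treated with test chemicals for 30 min, after which acetylthiocholine hydrolysis was followed by DTNB colour development over 90 min at 37 C.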

[8] = target: Acetylcholinesterase (Homo sapiens) (UniProt P22303); assay: Acetylcholinesterase (AChE) small molecule antagonists: enzyme-based qHTS assay (AID 1347397; calls by dose curve; further: nearly all actives have a fitted effect of over 55% in size); conditions: Potency: AChE enzyme activity inhibition
Method in brief: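 Compound or DMSO vehicle was pin-transferred onto recombinant human AChE (50 mU/mL as dispensed) and left 30 min at room temperature. Acetylthiocholine with DTNB then started the reaction, read colorimetrically 10 min later.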

[9] = target: Acetylcholinesterase (Homo sapiens) (UniProt P22303); assay: Acetylcholinesterase (AChE) small molecule antagonists: fluorescence cell-based qHTS assay (AID 1347398; calls by dose curve; further: nearly all actives have a fitted effect of over 50% in size); conditions: Potency: AChE activity
Method in brief: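 Using neuroblastoma SH-SY5Y cells as the enzyme source, test chemicals are preincubated 30 min at 37 C; AChE-driven acetylthiocholine cleavage is then quantified by thiocholine-dependent Thiolite Green fluorescence after 40 min at room temperature.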

[10] = target: Cytochrome P450 2D6 (Homo sapiens) (UniProt P10635); assay: Cytochrome P450 Family 2 Subfamily D Member 6 (CYP2D6) small molecule antagonists: luciferase reporter qHTS assay (AID 1671196); further: nearly all actives have a fitted effect of over 50% in size; further: potency means the concentration at half of the fitted maximal effect
Cytochrome P450 2D6 (Homo sapiens), sequence (P10635 whole entry, looked up): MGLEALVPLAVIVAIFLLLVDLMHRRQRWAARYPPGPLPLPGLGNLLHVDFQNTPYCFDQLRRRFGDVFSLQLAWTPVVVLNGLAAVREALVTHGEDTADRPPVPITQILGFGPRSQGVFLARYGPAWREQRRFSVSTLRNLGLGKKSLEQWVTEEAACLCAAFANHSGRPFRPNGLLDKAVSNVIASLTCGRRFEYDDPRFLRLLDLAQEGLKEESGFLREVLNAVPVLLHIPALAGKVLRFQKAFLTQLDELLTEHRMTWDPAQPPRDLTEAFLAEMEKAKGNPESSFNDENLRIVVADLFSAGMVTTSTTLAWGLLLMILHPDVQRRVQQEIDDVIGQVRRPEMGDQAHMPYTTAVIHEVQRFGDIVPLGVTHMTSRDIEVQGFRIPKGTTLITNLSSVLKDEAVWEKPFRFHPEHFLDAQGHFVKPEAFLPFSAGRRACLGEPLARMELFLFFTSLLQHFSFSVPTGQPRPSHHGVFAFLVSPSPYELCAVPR
Method in brief: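 Luminogenic proluciferin substrate, CYP2D6 enzyme; 10 min RT preincubation with compound, NADPH regeneration system added, 1 h RT. Stop/detection reagent, 20 min RT, luminescence read (RLU). Signal proportional to CYP activity.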

[11] = target: Cytochrome P450 2C19 (Homo sapiens) (UniProt P33261); assay: Cytochrome P450 Family 2 Subfamily C Member 19 (CYP2C19) small molecule antagonists: luciferase reporter qHTS assay (AID 1671197); further: nearly all actives have a fitted effect of over 65% in size; further: potency means the concentration at half of the fitted maximal effect
Cytochrome P450 2C19 (Homo sapiens), sequence (P33261 whole entry, looked up): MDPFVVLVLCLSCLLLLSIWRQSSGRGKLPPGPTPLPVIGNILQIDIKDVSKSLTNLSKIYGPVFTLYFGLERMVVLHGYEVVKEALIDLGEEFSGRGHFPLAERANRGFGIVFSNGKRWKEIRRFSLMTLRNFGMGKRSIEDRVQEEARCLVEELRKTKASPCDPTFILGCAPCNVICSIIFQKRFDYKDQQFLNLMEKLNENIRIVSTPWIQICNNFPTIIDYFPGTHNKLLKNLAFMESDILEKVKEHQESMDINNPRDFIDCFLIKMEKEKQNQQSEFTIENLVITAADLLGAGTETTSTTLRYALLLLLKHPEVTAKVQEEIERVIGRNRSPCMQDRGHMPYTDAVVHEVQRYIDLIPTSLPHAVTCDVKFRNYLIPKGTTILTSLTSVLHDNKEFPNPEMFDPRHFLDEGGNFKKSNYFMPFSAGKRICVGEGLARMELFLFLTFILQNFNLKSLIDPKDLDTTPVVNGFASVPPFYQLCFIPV
Method in brief: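 P450-Glo CYP2C19 screening system; proluciferin substrate; DMSO compound stocks; 10 min RT preincubation; NADPH regeneration, 1 h at 37C; luciferin detection reagent, 20 min RT; luminescence as RLU.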

[12] = target: Cytochrome P450 2C9 (Homo sapiens) (UniProt P11712); assay: Cytochrome P450 Family 2 Subfamily C Member 9 (CYP2C9) small molecule antagonists: luciferase reporter qHTS assay (AID 1671198); further: nearly all actives have a fitted effect of over 50% in size; further: potency means the concentration at half of the fitted maximal effect
Cytochrome P450 2C9 (Homo sapiens), sequence (P11712 whole entry, looked up): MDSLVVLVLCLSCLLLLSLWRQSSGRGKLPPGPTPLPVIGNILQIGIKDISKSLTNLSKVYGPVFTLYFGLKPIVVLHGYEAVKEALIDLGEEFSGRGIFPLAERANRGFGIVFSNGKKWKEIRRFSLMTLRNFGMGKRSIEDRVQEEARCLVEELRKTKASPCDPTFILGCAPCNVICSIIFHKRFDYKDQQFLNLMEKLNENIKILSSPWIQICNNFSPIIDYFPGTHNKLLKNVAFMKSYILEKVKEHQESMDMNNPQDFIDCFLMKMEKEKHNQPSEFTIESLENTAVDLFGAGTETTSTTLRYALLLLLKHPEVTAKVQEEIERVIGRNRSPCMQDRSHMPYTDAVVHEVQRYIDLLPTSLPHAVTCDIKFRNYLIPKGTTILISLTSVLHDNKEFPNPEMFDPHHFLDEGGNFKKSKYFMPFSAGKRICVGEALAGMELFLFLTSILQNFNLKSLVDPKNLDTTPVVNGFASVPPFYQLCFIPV
Method in brief: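 CYP2C9 activity was measured with a P450-Glo proluciferin substrate. Enzyme–substrate mix was held with compound for 10 min at room temperature, then NADPH regeneration solution was added for 1 h at 37C. Luciferin product was read as luminescence.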

[13] = target: Voltage-gated inwardly rectifying potassium channel KCNH2 (Homo sapiens) (UniProt Q12809); assay: Human Ether-a-go-go-Related Gene (hERG) channel small molecule antagonists: fluorescence cell-based qHTS assay (AID 1671200); further: nearly all actives have a fitted effect of over 50% in size; further: potency means the concentration at half of the fitted maximal effect
Voltage-gated inwardly rectifying potassium channel KCNH2 (Homo sapiens), sequence (Q12809 whole entry, looked up): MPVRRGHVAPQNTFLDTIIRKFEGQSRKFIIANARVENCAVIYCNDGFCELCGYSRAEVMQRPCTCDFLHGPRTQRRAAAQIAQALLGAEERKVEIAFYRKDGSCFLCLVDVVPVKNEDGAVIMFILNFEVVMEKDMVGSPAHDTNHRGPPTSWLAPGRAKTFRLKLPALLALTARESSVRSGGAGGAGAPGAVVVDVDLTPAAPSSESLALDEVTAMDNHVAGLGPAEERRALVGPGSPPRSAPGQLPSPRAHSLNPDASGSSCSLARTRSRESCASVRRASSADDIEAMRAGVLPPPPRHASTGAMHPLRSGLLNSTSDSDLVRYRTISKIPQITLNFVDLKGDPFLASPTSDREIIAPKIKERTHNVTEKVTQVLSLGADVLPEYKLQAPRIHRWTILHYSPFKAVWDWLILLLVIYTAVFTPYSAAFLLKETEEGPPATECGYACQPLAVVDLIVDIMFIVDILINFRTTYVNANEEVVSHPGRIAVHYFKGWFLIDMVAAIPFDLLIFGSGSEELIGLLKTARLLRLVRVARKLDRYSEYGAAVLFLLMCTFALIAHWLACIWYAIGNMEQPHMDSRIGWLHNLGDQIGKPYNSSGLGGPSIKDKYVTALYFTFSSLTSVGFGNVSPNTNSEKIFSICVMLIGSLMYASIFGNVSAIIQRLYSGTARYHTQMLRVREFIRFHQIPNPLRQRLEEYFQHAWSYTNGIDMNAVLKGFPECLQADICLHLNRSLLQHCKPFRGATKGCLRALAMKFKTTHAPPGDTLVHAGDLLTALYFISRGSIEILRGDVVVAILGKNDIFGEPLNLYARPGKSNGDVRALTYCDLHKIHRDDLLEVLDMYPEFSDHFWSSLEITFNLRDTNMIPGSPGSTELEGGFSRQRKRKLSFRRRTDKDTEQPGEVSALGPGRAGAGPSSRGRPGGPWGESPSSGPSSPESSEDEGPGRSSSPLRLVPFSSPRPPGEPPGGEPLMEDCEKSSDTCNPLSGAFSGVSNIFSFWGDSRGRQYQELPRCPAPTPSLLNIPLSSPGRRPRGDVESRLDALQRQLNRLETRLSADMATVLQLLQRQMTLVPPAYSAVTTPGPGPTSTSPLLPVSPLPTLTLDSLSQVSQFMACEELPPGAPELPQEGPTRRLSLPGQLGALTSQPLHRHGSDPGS
Method in brief: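 Cell line hERG-U2OS; dye FluxOR II, 1 h RT dark; Tl+ stimulus; ex 480/em 540 nm, read each second for 2 min.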

[14] = target: Cytochrome P450 3A4 (Homo sapiens) (UniProt P08684); assay: Cytochrome P450 Family 3 Subfamily A Member 4 (CYP3A4) small molecule antagonists: luciferase reporter qHTS assay (AID 1671201); further: nearly all actives have a fitted effect of over 50% in size; further: potency means the concentration at half of the fitted maximal effect
Cytochrome P450 3A4 (Homo sapiens), sequence (P08684 whole entry, looked up): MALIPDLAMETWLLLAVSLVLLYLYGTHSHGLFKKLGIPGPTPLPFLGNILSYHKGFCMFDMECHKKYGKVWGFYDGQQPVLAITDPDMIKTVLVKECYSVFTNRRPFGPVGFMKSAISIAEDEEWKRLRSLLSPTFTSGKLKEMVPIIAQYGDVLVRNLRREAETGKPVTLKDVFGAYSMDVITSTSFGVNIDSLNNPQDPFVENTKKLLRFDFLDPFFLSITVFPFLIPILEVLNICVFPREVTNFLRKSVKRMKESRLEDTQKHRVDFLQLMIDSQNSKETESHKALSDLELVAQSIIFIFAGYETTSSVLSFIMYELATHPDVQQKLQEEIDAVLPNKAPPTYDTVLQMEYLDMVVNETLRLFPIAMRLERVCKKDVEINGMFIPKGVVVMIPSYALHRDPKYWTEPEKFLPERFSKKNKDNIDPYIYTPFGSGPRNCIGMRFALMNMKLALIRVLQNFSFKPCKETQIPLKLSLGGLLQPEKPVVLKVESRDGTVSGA
Method in brief: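 Room-temperature assay throughout: 10 min compound–enzyme/substrate preincubation, 1 h reaction after NADPH regeneration solution, 20 min detection. Luciferin formed from proluciferin substrate is quantified by luminescence.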

[15] = target: Cytochrome P450 1A2 (Homo sapiens) (UniProt P05177); assay: Cytochrome P450 Family 1 Subfamily A Member 2 (CYP1A2) small molecule antagonists: luciferase reporter qHTS assay (AID 1671199); further: nearly all actives have a fitted effect of over 50% in size; further: potency means the concentration at half of the fitted maximal effect
Cytochrome P450 1A2 (Homo sapiens), sequence (P05177 whole entry, looked up): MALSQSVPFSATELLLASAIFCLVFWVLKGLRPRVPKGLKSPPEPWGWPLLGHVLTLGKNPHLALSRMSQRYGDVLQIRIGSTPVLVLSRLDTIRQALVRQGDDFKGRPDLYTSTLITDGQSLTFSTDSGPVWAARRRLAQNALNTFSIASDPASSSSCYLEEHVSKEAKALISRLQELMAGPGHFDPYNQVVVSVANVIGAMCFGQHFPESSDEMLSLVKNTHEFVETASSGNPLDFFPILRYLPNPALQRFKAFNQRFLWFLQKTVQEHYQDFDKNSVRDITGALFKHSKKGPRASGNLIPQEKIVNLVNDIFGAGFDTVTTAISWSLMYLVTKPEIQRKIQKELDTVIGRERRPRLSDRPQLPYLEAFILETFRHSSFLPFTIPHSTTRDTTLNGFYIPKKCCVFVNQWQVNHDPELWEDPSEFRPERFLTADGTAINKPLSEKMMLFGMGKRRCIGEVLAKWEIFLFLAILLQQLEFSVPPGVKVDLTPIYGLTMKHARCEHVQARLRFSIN
Method in brief: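 Luminescence readout (relative luminescence units) after luciferin detection reagent, 20 min RT. Preceded by 1 h room-temperature CYP1A2 reaction with NADPH regeneration solution following 10 min compound preincubation with enzyme and proluciferin substrate. Furafylline positive control.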

[16] = target: Acetylcholinesterase (Homo sapiens) (UniProt P22303); assay: Acetylcholinesterase (AChE) small molecule antagonists: enzyme-based qHTS assay with human liver microsomes (AID 1347399; calls by dose curve; further: nearly all actives have a fitted effect of over 60% in size); conditions: Potency: qHTS inhibition
Method in brief: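 Recombinant human AChE (50 mU/mL in the enzyme mix) and human liver microsomes (0.25 mg/mL final) were preincubated with compound and NADPH (0.25 mg/mL final) for 30 min at 37 C. Acetylthiocholine/DTNB was then added; thiocholine was read colorimetrically after 10 min at room temperature.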

[17] = target: Thyrotropin-releasing hormone receptor (Homo sapiens) (UniProt P34981); assay: qHTS assay to identify small molecule agonists of the thyrotropin-releasing hormone receptor (TRHR) signaling pathway (AID 1346891; calls by dose curve;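 further: HEK293 cells expressing TRHR with calcium dye readout; series mostly up to about 58 µM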)
Thyrotropin-releasing hormone receptor (Homo sapiens), sequence (P34981 whole entry, looked up): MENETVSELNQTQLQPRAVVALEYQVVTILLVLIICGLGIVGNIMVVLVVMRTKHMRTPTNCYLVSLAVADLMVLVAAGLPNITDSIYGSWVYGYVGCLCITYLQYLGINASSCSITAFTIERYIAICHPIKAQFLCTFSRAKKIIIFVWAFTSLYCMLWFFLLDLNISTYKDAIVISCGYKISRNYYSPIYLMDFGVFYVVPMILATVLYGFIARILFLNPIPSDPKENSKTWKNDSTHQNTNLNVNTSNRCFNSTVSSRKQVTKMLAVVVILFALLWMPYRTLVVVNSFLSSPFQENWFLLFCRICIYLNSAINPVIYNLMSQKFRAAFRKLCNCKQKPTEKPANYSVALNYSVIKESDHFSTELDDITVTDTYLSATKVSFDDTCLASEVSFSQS
Method in brief: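 Overnight-plated (18 h, 37 °C, 5% CO2) TRHR-Hek293 cells; 2 h calcium dye at 37 °C; compound in DMSO; 3-min kinetic fluorescence read.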

[18] = target: Nuclear receptor subfamily 1 group I member 2 (Rattus norvegicus) (UniProt Q9R1A7); assay: Rat pregnane X receptor (rPXR) activation by small molecules, qHTS assay (AID 1346983); conditions: rPXR luciferase reporter cells, One-Glo luminescence, 24 h; max activation: stronger effect = higher value; further: nearly all actives have a fitted effect of over 20% in size
Nuclear receptor subfamily 1 group I member 2 (Rattus norvegicus), sequence (Q9R1A7 whole entry, looked up): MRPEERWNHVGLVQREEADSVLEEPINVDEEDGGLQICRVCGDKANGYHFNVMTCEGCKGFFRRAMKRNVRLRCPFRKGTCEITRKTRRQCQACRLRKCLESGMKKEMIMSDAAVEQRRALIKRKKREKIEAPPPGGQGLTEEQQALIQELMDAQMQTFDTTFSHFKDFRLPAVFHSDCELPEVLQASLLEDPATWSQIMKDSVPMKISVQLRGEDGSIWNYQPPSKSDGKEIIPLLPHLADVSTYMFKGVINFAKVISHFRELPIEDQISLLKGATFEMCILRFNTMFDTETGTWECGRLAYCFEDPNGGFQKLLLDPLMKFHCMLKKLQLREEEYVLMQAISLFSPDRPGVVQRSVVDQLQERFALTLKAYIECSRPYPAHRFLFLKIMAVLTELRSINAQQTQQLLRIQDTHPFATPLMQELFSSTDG
Method in brief: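 Cell-based rPXR luciferase reporter assay, 2,000 cells per well, rested 5hr at 37 C before compound addition in DMSO, then 24 hr at 37 C. One-Glo reagent was added and luminescence read after 30 min at room temperature.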

[19] = target: Nuclear receptor subfamily 1 group I member 2 (Homo sapiens) (UniProt O75469); assay: CYP3A4 induction through human pregnane X receptor (PXR) by small molecules, qHTS assay (AID 1346984); further: nearly all actives have a fitted effect of over 40% in size
Method in brief: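 HepG2-derived DPX-2 line carrying PXR plus a CYP3A4-promoter luciferase reporter; cells plated 5 hr, compound-exposed 24 hr at 37C. CYP3A4 activity probed with 3uM (final) Luciferin-IPA for 3hr, then luciferase read after One-Glo.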

[20] = target: Nuclear receptor subfamily 1 group I member 2 (Homo sapiens) (UniProt O75469); assay: Human pregnane X receptor (PXR) activation by small molecules, qHTS assay (AID 1346985); further: nearly all actives have a fitted effect of over 40% in size
Method in brief: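 DPX-2 cells (HepG2 co-transfected with a PXR response element and a CYP3A4-promoter luciferase construct) were seeded at 2,000 per well, rested 5 hr at 37C, then exposed to DMSO-dissolved compounds for 24 hr. Activation was read as luciferase luminescence.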

| SMILES | Potency [1] | outcome [2] | Potency [3] | outcome [4] | Potency [5] | Potency [6] | Potency [7] | Potency [8] | Potency [9] | Potency [10] | Potency [11] | Potency [12] | Potency [13] | Potency [14] | Potency [15] | Potency [16] | outcome [17] | max activation [18] | Potency [19] | Potency [20] |
| --- | --- | --- | --- | --- | --- | --- | --- | --- | --- | --- | --- | --- | --- | --- | --- | --- | --- | --- | --- | --- |
| Clc1cnc(Oc2ccc(Oc3ncc(Cl)cc3Cl)cc2)c(Cl)c1 | inactive | inactive | inactive | inactive | inactive | inactive | inactive | inactive | inactive | inactive | inactive | inactive | 19.5 µM (active) | inactive | – | – | – | – | – | – |
| Cc1ccc(N)cc1 | inactive | inactive | inactive | inactive | inactive | 4.35 µM (active) and 29.6 µM (active) and 27.3 µM (active) | – | – | – | 5.06 µM (active) and 25.2 µM (active) | 35.8 µM (active) and 38.6 µM (active) and 31.7 µM (active) | 40.2 µM (active) | inactive | inactive | 28.4 µM (active) and 30.6 µM (active) and 25.2 µM (active) | – | – | – | – | – |
| COC(=O)Nc1cccc(OC(=O)Nc2cccc(C)c2)c1 | inactive | inactive | inactive | inactive | inactive | 10.9 µM (active) | inactive | inactive | inactive | inactive | 35.6 µM (active) | inactive | inactive | inactive | 7.1 µM (active) and 17.8 µM (active) | inactive | – | – | – | – |
| Nc1cccc(Cl)c1 | inactive | inactive | inactive | inactive | inactive | inactive | inactive | inactive | inactive | inactive | 40.4 µM (active) and inactive | 71.8 µM (active) and inactive | inactive | inactive | 40.4 µM (active) and inactive | – | – | – | – | – |
| OCCCCO | inactive | inactive | inactive | inactive | inactive | – | – | – | – | – | – | – | inactive | – | – | – | inactive | – | – | – |
| CN1C(=O)CCS(=O)(=O)C1c1ccc(Cl)cc1 (stereo not drawn) | inactive | inactive | inactive | inactive | inactive | inactive | inactive | inactive | inactive | inactive | 28.3 µM (active) | inactive | inactive | inactive | – | inactive | – | – | – | – |
| C/C=C/c1ccc2c(c1)OCO2 | inactive | inactive | inactive | inactive | inactive | inactive | inactive | inactive | inactive | inactive | inactive and 79.6 µM (active) | inactive | inactive | inactive | – | – | – | – | – | – |
| C[C@]12CC[C@H](O)CC1=CC[C@@H]1[C@@H]2CC[C@]2(C)C(=O)CC[C@@H]12 | inactive | inactive | inactive | inactive | inactive | 54.5 µM (active) and 48.6 µM (active) and inactive | inactive | inactive | inactive | inactive | 79.7 µM (active) and 71 µM (active) and inactive | 44.8 µM (active) and 31.7 µM (active) and 19.5 µM (active) | – | inactive | – | inactive | – | -3.38% (inactive) | inactive | inactive |
| Cc1cccc(N)c1 | inactive | – | inactive | inactive | inactive | 54.6 µM (active) and inactive | inactive | inactive | inactive | 31.8 µM (active) and inactive | 7.99 µM (active) and 45.1 µM (active) and 39.9 µM (active) | 8.96 µM (active) and 35.6 µM (active) | inactive | 3.18 µM (active) and inactive | – | inactive | inactive | – | – | – |
| O=C(O)C1C(C(=O)O)C2(Cl)C(Cl)=C(Cl)C1(Cl)C2(Cl)Cl (stereo not drawn) | inactive | inactive | inactive | inactive | inactive | inactive | inactive | inactive | inactive | inactive | inactive | inactive | inactive | inactive | inactive | inactive | – | – | – | – |
| CC(C)c1cccc(C(C)C)c1O | inactive | inactive | inactive | inactive | inactive | – | inactive | inactive | inactive | – | – | – | inactive | – | – | – | inactive | – | – | – |
| C=CCN=C=S | inactive | inactive | inactive | inactive | inactive | 55.7 µM (active) and inactive | inactive | inactive | inactive | inactive | 40.8 µM (active) and inactive | inactive | inactive | inactive | inactive | – | – | 0.185% (inactive) | inactive | inactive |
| COc1cc(-c2ccc(N)c(OC)c2)ccc1N | inactive | inactive | inactive and 58.3 µM (active) | inactive | inactive and 46.3 µM (active) | – | – | – | – | 40.1 µM (active) and 39.5 µM (active) and 34 µM (active) | – | 12.7 µM (active) [middle of 4 runs] | inactive | – | – | – | inactive | – | – | – |
